Molecules are shown by their SMILES. About 83,000 compounds went through this panel and 20% of them were active in at least one assay; those are over-represented in the sample as a whole.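 Values shown are percent growth following 48 h exposure of cells in 96-well plates to a single concentration of compound; below 10 was considered active.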 Unmarked numbers belong to inactive results. Calls of active or inactive are those of the source.

The values that follow come from PubChem BioAssay (NCI).

The subject of the test is HL-60(TB) leukemia. The test is described as follows: NCI-60 one-dose screen, 48 h (100 = growth as untreated, 0 = no growth, -100 = all killed). The following applies: 10 µM unless noted.
For the compound `Cc1cc(N[C@@H]2CCC[C@H](Nc3ccnc4cc(Cl)ccc34)C2)nc(N2CCCCCC2)n1`, the growth was -72.5% (active).
Consider `Cc1cc(C)nc(SC2=C(Nc3ccc(O)cc3)C(=O)N(Cc3ccccc3)C2=O)n1`, for which the growth is 60.6% [40 µM].
For the compound `COc1ccc(OC)c(/C=C/C(=O)N/N=C/c2ccc(Cl)cc2)c1`, the growth was 20.1%.
The figure for `Cc1c(-c2cnc3ccc(Cl)cc3c2C(=O)O)nnn1-c1ccc(Cl)cc1` is 96.2%; for `CC(=O)c1c(C)[nH]c(-c2nc3ccc(N4CCN(C)CC4)cc3[nH]2)c1-c1ccc(N(C)C)cc1` it is -17.3% (active).
As to `NC(=S)NS(=O)(=O)c1ccc(N)cc1`, the growth was 94.5%.
As for `Cc1ccc2c(c1)C(C)Cc1c(Cl)ncnc1N2C` (stereo unspecified), the growth was 17.3%.
For `Cc1cccc(/C=C2\CN(C(=O)OC(C)(C)C)C/C(=C\c3cccc(C)c3)C2=O)c1`, the growth was 90.2%.
In the case of `Cc1ccc(-c2nc(N3CCN(CC(=O)Nc4ccc(Cl)cc4)CC3)c3ccccc3n2)cc1`, the growth was 99.8%.
Turning to `C/C=C(\C)C(=O)N[C@H]1C(O)C[C@]2(C)C3CC[C@@]4(C)C(CC[C@@H]4C(C)N(C)C)C3CCC2C1O` (stereo partly specified), the growth is 5.7% (active).
Consider `COc1cccc(-c2nc3sccn3c2-c2ccnc(NCCCNS(=O)(=O)c3c(Cl)cccc3Cl)c2)c1`, for which the growth was 17.9%.
`C=C1CC[C@@H]2[C@](C)(COC(C)=O)[C@H](OC(C)=O)CC[C@@]2(C)[C@@H]1CC(Nc1ccc(S(=O)(=O)Nc2nc(C)cc(C)n2)cc1)C1=CCOC1=O` (stereo partly specified): the growth was 21.7%.
For the compound `CCOC(=O)C/C(=C\c1ccccc1)C(C)=O`, the growth is 98.5%.
For the compound `Nc1nc(OCc2ccccc2)c2[nH]cnc2n1`, the growth is 62.7%.
For the compound `CCCCC(=O)OCC1OC(n2cnc3c(=S)nc[nH]c32)C(OC(=O)CCCC)C1OC(=O)CCCC` (stereo unspecified), the growth is 12.5%.
Take `C#C[C@@]1(O)[C@@H](CO)O[C@@H](n2cc(Br)c3c(N)ncnc32)[C@@H]1O`: the growth is -62.5% (active).
Turning to `Cc1cc(O)c(C(C)C)cc1N=O`, the growth was 66.1%.
Take `c1cc[n+](Cc2c3ccccc3cc3c2ccc2ccccc23)cc1`: the growth was 36%.
For the compound `C/C(=N/NC(=S)Nc1ccccc1)c1nc2ccc(Cl)cc2[nH]1`, the growth was -11.7% (active).
Take `Cc1ccc(CSCc2ccc(C(=O)NC3CC3)o2)cc1`: the growth was 59.5%.
As for `COC1(CC[C@@H](C)COC2OC(CO)C(O)C(O)C2O)O[C@H]2C[C@H]3[C@@H]4CC=C5C[C@@H](OC6OC(CO)C(OC7OC(C)C(O)C(O)C7O)C(O)C6OC6OC(C)C(O)C(O)C6O)CC[C@]5(C)[C@H]4CC[C@]3(C)[C@H]2[C@@H]1C` (stereo partly specified), the growth was 27.1%.
For the compound `COc1cc(C(=O)NNC(=O)c2ccccc2O)cc(OC)c1OC`, the growth is 80.4%.
For `COc1ccc(-c2nc3sccn3c2-c2ccnc(NCCCNS(=O)(=O)c3ccc(C)cc3)n2)cc1`, the growth was 0.661% (active).
Turning to `NCCCn1c2c(c3cc(-c4ccn[nH]4)ccc3c1=O)C(=O)c1ccccc1-2`, the growth is 39.6%.
With `O=C(CC(=O)C(F)(F)C(F)(F)C(F)(F)F)c1cc2ccccc2o1`, the growth was 99.3%.
The same measure for `O=C(CSc1ccc2nnc(-c3cccc(F)c3)n2n1)Nc1ccc2c(c1)OCO2`: 78.9%; for `N=C(N)c1ccc(-c2ccc(-c3ccc(Cl)cc3Cl)s2)cc1F`: -49.7% (active).
For the compound `CCOC(=O)Nc1nccs1`, the growth is 100%.
The figure for `C[C@H](NC(=O)[C@@H]1CSSC[C@@H](NC(=O)c2nc3ccccc3cc2O)C(=O)NCC(=O)N1C)c1ccccc1` is -27.6% (active).
`CCN(CC)CCCC(C)Nc1ccnc(/C=C/c2ccc(Cl)cc2)c1` (stereo unspecified): the growth was 65.9%.
The figure for `Cc1nc2scc(-c3ccc(Cl)cc3)n2c(=O)c1CCN1CCOCC1` is 99.6%; for `OC[C@@H](O)C(O[C@@H]1O[C@H](CO)[C@H](O)[C@H](O)[C@H]1O)[C@H](O)[C@@H](O)CO` (stereo partly specified) it is 94.9%.
In the case of `CCNC(=O)c1[nH]cc(-c2ccc(OC)cc2)c1-c1cc(OC)c(OC)c(OC)c1`, the growth was 5.15% (active).
The figure for `c1ccc(CN2C(c3ccccc3)=Nc3ccccc3C2c2c[nH]c3ccccc23)cc1` (stereo unspecified) is 19.6%.
In the case of `Cc1ccc(-c2nnc(SCc3nc(N)nc(Nc4ccccc4F)n3)n2-c2ccccc2)cc1`, the growth is -21.3% (active).
Take `CCOC(=O)C(Cc1cc(I)c(O)c(I)c1)NC(=O)c1ccccc1` (stereo unspecified): the growth was 90.2%.
